Assay outcomes from PubChem.
Anesthetic bind: qHTS Assay for Identification of Novel General Anesthetics. Potency, µM (series often up to 77.5 µM), for the others: at the top dose activity change, negative = displacement, most hits filed as inhibitors. apoferritin/1-aminoanthracene competitive binding, fluorescence. 0.074% of 350,000 active; further: on the % scale 0 is the no-effect control and ±100 the full control effect; nearly all actives have a fitted effect of over 20% in size
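In PBS, apoferritin at 10 uM is loaded with 1-AMA from a 50% saturated solution. After 10 min of compound exposure at ambient temperature, reduced 535 nm fluorescence indicates probe displacement.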
rTrxR1 inhibitor: qHTS Assay for Inhibitors of Mammalian Selenoprotein Thioredoxin Reductase 1 (TrxR1): qHTS. 1% of 390,000 active. AID 588453, 2011. Potency, µM (series often up to 114 µM), without a hit: top-dose activity change, negative = inhibition, actives largely listed as inhibitors. Thioredoxin reductase 1, cytoplasmic (Rattus norvegicus), O89049. recombinant rTrxR1, NADPH fluorescence consumption, selenite substrate; further: on the % scale 0 is the no-effect control and ±100 the full control effect; nearly all actives have a fitted effect of over 65% in size
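Rat TrxR1 (90 nM in the dispensed reagent) was pre-reduced with 400 uM NADPH for 5 min at room temperature, then incubated with compound for 15 min. After 400 uM selenite was added, NADPH fluorescence (Ex 340/Em 450 nm) was followed for 8 min.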
TrxR1 substrate: qHTS Assay for Substrates of Mammalian Selenoprotein Thioredoxin Reductase 1 (TrxR1): qHTS; purified TrxR1 substrate turnover, NADPH consumption readout; 0.01% of 390,000 active; Potency, µM (titrated, usually from 114 µM), without a hit: top-dose activity change, negative = substrate turnover; further: on the % scale 0 is the no-effect control and ±100 the full control effect; nearly all actives have a fitted effect of over 50% in size
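Rat TrxR1, dispensed at 90 nM, was prereduced with 400 uM NADPH (final) for 5 min at ~22 deg C, then incubated with compound 15 min before 400 uM selenite. A first-read NADPH fluorescence drop versus no-compound background flagged substrates.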
IDH1 R132H inh: qHTS for Inhibitors of mutant isocitrate dehydrogenase 1 (IDH1): qHTS; IDH1-R132H enzyme, NADPH consumption, diaphorase/resazurin fluorescence; Potency, µM (top dose mostly 76.6 µM), for the others: at the highest dose activity change, negative = inhibition, actives largely listed as inhibitors; 0.093% of 390,000 active; further: on the % scale 0 is the no-effect control and ±100 the full control effect; nearly all actives have a fitted effect of over 65% in size
Target sequence (O75874 whole entry R132H, stated change not applied): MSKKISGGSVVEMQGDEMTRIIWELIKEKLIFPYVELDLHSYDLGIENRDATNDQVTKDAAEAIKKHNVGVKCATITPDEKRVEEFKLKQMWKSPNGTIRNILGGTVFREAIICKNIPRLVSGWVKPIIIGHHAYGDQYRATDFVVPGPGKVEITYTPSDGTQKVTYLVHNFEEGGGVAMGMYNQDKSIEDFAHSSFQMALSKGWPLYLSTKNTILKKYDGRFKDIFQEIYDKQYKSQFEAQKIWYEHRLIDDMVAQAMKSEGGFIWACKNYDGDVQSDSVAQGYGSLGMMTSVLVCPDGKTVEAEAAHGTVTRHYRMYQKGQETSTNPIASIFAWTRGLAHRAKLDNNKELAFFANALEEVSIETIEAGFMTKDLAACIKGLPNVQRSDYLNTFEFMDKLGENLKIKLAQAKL
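IDH1-R132H (0.5 ug/mL) preincubated 30 min with compound, then NADPH (0.016 mM) and alpha-KG (2 mM) added; 80 min at RT, pH 7.5. Remaining NADPH coupled via diaphorase/resazurin to fluorescence (540/590 nm); concentration-response curves normalized to no-enzyme control.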
Glioma ERSR ind: qHTS for Inducers of the Endoplasmic Reticulum Stress Response (ERSR) in Human Glioma: qHTS; 0.02% of 420,000 active; AID 602332, 2012; U87-MG GRP78 promoter luciferase reporter, 16 h; Potency, µM, for inactives: at the highest dose activation, actives largely listed as activators; further: series mostly up to about 76 µM; % of control where 0% means no effect; nearly all actives have a fitted effect of over 35% in size
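ERSR induction read as luciferase luminescence (Bright-Glo, 10 min at room temperature) in stably transfected human U87-MG glioma cells exposed to compounds for 16 h, using GRP78 as sensor.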
ALOX12 inh: Primary qHTS assay for inhibitors of human arachidonate 12S-lipoxygenase (ALOX12): Round 2 | purified 12hLO, xylenol orange hydroperoxide absorbance | Potency, µM (series often up to 108 µM), without a hit: at the highest dose activity change, negative = inhibition, actives largely listed as inhibitors | 1.1% of 580,000 active | AID 1671190, 2021 | Polyunsaturated fatty acid lipoxygenase ALOX12 (Homo sapiens), P18054; further: on the % scale 0 is the no-effect control and ±100 the full control effect
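Purified human 12hLO at 150 nM in 25 mM Hepes, 0.01% Triton X-100, pH 7.0, preincubated 15 min at room temperature with compound. Reaction started with 40 uM arachidonic acid, 30 min at room temperature. Hydroperoxide measured by Fe-xylenol orange, 573/405 nm absorbance ratio.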
* marks the source's active call; other numbers are inactive results; i = inactive; ? = inconclusive; nt = no result shown; [ ] = dose if it differs, or a comment. The list is not random: actives were taken first. Their share in the collection is about 1.7%. The call rests on the fitted dose curve; in most records, active means well fitted curve in the direction sought with a large enough effect; inconclusive means small, poorly fitted or top-dose-only effect, or another doubt; inactive means no such curve, though single readings can be large; an effect the other way counts as inactive or inconclusive. Potency means the concentration at half of the fitted maximal effect.

SMILES	Anesthetic bind	rTrxR1 inhibitor	TrxR1 substrate	IDH1 R132H inh	Glioma ERSR ind	ALOX12 inh
CC(C)N(C(=O)COC(=O)c1cc(=O)c2ccccc2o1)C(C)C	nt	nt	nt	nt	nt	-6%
O=C(Cc1ccc2c(c1)OCCCO2)NC1CCCc2c1[nH]c1ccccc21 (centres undefined)	nt	nt	nt	nt	nt	50µM*
O=C1NCCCC2c3c(cc(Br)c(O)c3Br)OC12N1CCOCC1 (centres undefined)	-6%	16µM*	-6%	11%	-5%	?
O=C(C1=Cc2sc3c(c2CS1)CCCC3)N1CCC2(CC1)OCCO2	nt	nt	nt	nt	nt	35µM*
O=C(CC1Sc2ncnn2C1=O)Nc1ccc(Cl)cc1 (centres undefined)	-16%	?	8%[57.1 µM]	3%	-8%	-14%
CCOC(=O)C1=C(C)N(C)C(C)=C(C(=O)OCC)C1c1cccnc1	-9%	-15%[57.1 µM]	-8%[57.1 µM]	-3%	-8%	0%
Cc1ccccc1CN(C)C1CCN(C)CC1	-1%	39%	8%	-4%	-2%	-10%
CC(=O)Nc1nc2n(n1)C(c1ccccc1)C=C(c1ccccc1)N2 (centres undefined)	i	40µM*	84%	5%	-5%	13%
CCOC(=O)NC1c2ccccc2Oc2ccccc21	-2%	8%	1%	0%	-3%	-9%
CCC(=O)N1CCC1(C)C(=O)Nc1ccc(C)c(C)c1 (centres undefined)	nt	nt	nt	nt	5%	1%
Oc1c(CN2CCOCC2)ccc2ccccc12	-7%	?	10%[57.1 µM]	9%	-2%	45µM*
CCOc1ccccc1NC(=O)N1CCC(N2C(=O)C(OC)C23CCOCC3)CC1 (centres undefined)	nt	nt	nt	nt	nt	55%
Cc1ccc(CCN2CCCCC23Cc2ccccc2CN(C(=O)CCC(=O)O)C3)cc1 (centres undefined)	nt	nt	nt	nt	nt	32µM*
Cc1ccc(S(=O)(=O)CS(=O)(=O)c2ccc(C)cc2)cc1	nt	-18%[11.4 µM]	-1%[11.4 µM]	1%	-6%	7%
CCc1nnc(NS(=O)(=O)c2ccc(NC(=O)c3ccccc3)cc2)s1	-3%	28%	2%	-10%	1%	2%
O=C1O[C@@H]2CN(C3CCCC3)C[C@@H]2N1CCc1cccc(Cl)c1	nt	nt	nt	nt	nt	25%
c1ccc(-c2cc(CSc3ccc4c(c3)OCCCO4)no2)cc1	nt	nt	nt	nt	nt	21%
CC(=O)N/N=C/c1ccc([N+](=O)[O-])o1	nt	nt	nt	nt	-11%	nt
Cc1cc(=O)oc2cc(OC(=O)c3ccco3)ccc12	-4%	71µM*	54%	-1%	4%	-12%
CCOC(=O)C(=CNNc1cccc(Cl)c1)C(=O)OCC	?	-9%[57.1 µM]	-1%[57.1 µM]	3%	-2%	13µM*
